Data: the supplement of paper PMC12350171
Structures can show the parent of a compound that is named as a salt. A number with no mark means an inactive call.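 Rule for the calls: active = AUC significantly below DMSO controls by Student t-fit with adjusted P under 0.01; inactive = not significantly reduced.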

The compounds below were run on Haemophilus parainfluenzae (assay: growth AUC normalised to DMSO control (fraction of control); higher = less growth inhibition, active = hit call of the paper). Conditions: 20 µM.
How it was run: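 Hemin and NAD were added to the medium for Haemophilus parainfluenzae. All pathogens, after two anaerobic passages, were inoculated at a starting OD578 of 0.01 into pre-reduced mGAM plates with 20 μM compound and 1% DMSO under breathable seals, and OD578 was read hourly for 24 h in three biological replicates. AUC of each growth curve was obtained with the trapezoidal rule up to the exponential-to-stationary transition and normalised to DMSO controls from the same plate.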

| Compound | growth AUC normalised to DMSO control |
| --- | --- |
| NS(=O)(=O)c1cc(C(=O)O)cc(N2CCCC2)c1Oc1ccccc1 [Piretanide] | 1.06 |
| N/C(=N\C(=O)c1nc(Cl)c(N)nc1N)NCc1ccccc1 [Benzamil hydrochloride] | 0.991 |
| C=CCOc1ccccc1OCC(O)CNC(C)C (centres undefined) [Oxprenolol hydrochloride] | 0.958 |
| Nc1ccc(S(=O)(=O)c2ccc(N)cc2)cc1 [Dapsone] | 1 |
| CC(=O)OCC(=O)NCCCOc1cccc(CN2CCCCC2)c1 [Roxatidine acetate hydrochloride] | 0.971 |
| CC1(C)S[C@@H]2[C@H](NC(=O)[C@H](C(=O)O)c3ccsc3)C(=O)N2[C@H]1C(=O)O [Ticarcillin sodium] | 0.0663 (active) |
| C[C@]12C=CC(=O)C=C1CC[C@H]1[C@@H]3C[C@@H](O)[C@](O)(C(=O)CO)[C@@]3(C)C[C@H](O)[C@@]12F [Triamcinolone] | 1.01 |
| CCOc1ccccc1OC(c1ccccc1)C1CNCCO1 (centres undefined) [Reboxetine mesylate] | 1.01 |
| CNS(=O)(=O)Cc1ccc2[nH]cc(CCN(C)C)c2c1 [Sumatriptan succinate] | 0.984 |
| Nc1ccc(S(=O)(=O)NC(=O)c2ccccc2)cc1 [Sulfabenzamide] | 1.1 |
| CCOc1ccccc1OCC1CNCCO1 (centres undefined) [Viloxazine hydrochloride] | 0.967 |
| Cc1ncc([N+](=O)[O-])n1CC(C)O (centres undefined) [Secnidazole] | 0.937 |
| CC(C(=O)O)c1ccc(-c2ccccc2)c(F)c1 (centres undefined) [Flurbiprofen] | 0.943 |
| CCN(CC)C(C)CN1c2ccccc2Sc2ccccc21 (centres undefined) [Ethopropazine hydrochloride] | 0.963 |
| S=c1[nH]cnc2nc[nH]c12 [Mercaptopurine] | 0.997 |
| Cn1cnc([N+](=O)[O-])c1Sc1ncnc2[nH]cnc12 [Azathioprine] | 1.11 |
| COc1cc2nc(N3CCN(C(=O)C4COc5ccccc5O4)CC3)nc(N)c2cc1OC (centres undefined) [Doxazosin mesylate] | 0.992 |
| CN(C)CCC(c1ccc(Cl)cc1)c1ccccn1 (centres undefined) [Chlorpheniramine maleate] | 0.995 |
| CCCNC(C)C(=O)Nc1c(C)csc1C(=O)OC (centres undefined) [Articaine hydrochloride] | 1.01 |
| CNC[C@H](O)[C@@H](O)[C@H](O)[C@H](O)CO [Meglumine] | 1.05 |

| Compound | growth AUC normalised to DMSO control |
| --- | --- |
| CN(C)CCC[C@@]1(c2ccc(F)cc2)OCc2cc(C#N)ccc21 [Escitalopram oxalate] | 1.03 |
| CCOC(=O)C1=C(C)NC(C)=C(C(=O)OC)C1c1cccc(Cl)c1Cl (centres undefined) [Felodipine] | 0.863 |
| CN1CCN(CCCN2c3ccccc3Sc3ccc(S(=O)(=O)N(C)C)cc32)CC1 [Thioproperazine dimesylate] | 1.01 |
| CNCCC(Oc1ccc(C(F)(F)F)cc1)c1ccccc1 (centres undefined) [Fluoxetine hydrochloride] | 1 |
| Nc1nc(N)nc(-c2cc(Cl)ccc2Cl)n1 [Irsogladine maleate] | 1.01 |
| O=C1Cc2cc(CCN3CCN(c4nsc5ccccc45)CC3)c(Cl)cc2N1 [Ziprasidone  hydrochloride monohydrate] | 1.03 |
| CNCCc1ccccn1 [Betahistine mesylate] | 0.962 |
| CCOC(=O)C1=C(C)NC(C)=C(C(=O)OCC)C1c1ccccc1/C=C/C(=O)OC(C)(C)C [Lacidipine] | 1.01 |
| OC(CCN1CCCCC1)(c1ccccc1)C1CCCCC1 (centres undefined) [Trihexyphenidyl-D,L hydrochloride] | 1.01 |
| CC(=O)c1ccc2c(c1)N(CCCN(C)C)c1ccccc1S2 [Acetopromazine maleate salt] | 0.95 |
| CN1[C@@H]2CC[C@H]1C[C@@H](OC(c1ccccc1)c1ccccc1)C2 [Benztropine mesylate] | 1 |
| CC(=O)OCC1=C(C(=O)O)N2C(=O)[C@@H](NC(=O)Cc3cccs3)[C@H]2SC1 [Cephalothin sodium salt] | 0.0326 (active) |
| C=CC[N@@+]12CC[C@@]34c5ccccc5N5/C=C6/[C@H]7C[C@H]8[C@@]9(CC[N@@+]8(CC=C)C/C7=C/CO)c7ccccc7N(/C=C(/[C@@H](C[C@@H]31)/C(=C\CO)C2)[C@H]54)[C@@H]69 [Alcuronium chloride] | 1 |
| Cn1c(=O)c2nc[nH]c2n(C)c1=O [Theophylline monohydrate] | 0.98 |
| CC(C)NCC(O)COc1ccc(COCCOC(C)C)cc1 (centres undefined) [Bisoprolol hemifumarate] | 1.13 |
| CN(C)CCN(Cc1cccs1)c1ccccn1 [Methapyrilene hydrochloride] | 0.983 |
| COc1ccccc1N1CCN(CC(O)COc2cccc3ccccc23)CC1 (centres undefined) [Naftopidil dihydrochloride] | 0.971 |
| CNC(=C[N+](=O)[O-])NCCSCc1csc(CN(C)C)n1 [Nizatidine] | 0.993 |
| c1ccc2c(c1)CCCC2C1=NCCN1 (centres undefined) [Tetrahydrozoline hydrochloride] | 0.986 |
